FPRL1 ligand – ligands of human FPRL1, also counter-screen for FPR ligands | P25090 | FPRL1-expressing cells, fluorescent ligand binding inhibition, flow cytometry | inhibition, % (concentration not given with the values) | 24,000 tested, 0.3% active
VLA-4 antagonist – inhibition of LDV-FITC ligand binding to human VLA-4 integrin | AID 529 | inhibition, % at 10 µM (by protocol) | 24,000 tested, 0.2% active | Jurkat cells, LDV-FITC binding with Mn2+, flow cytometry; 100% = Mn2+-driven binding gain fully reversed;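 active means inhibition above 50%; inconclusive means compound itself fluorescent, judged against control cell fluorescence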
Autofluor Jurkat – autofluorescence counter-screen for VLA-4 integrin assays | Jurkat cells, compound autofluorescence, flow cytometry; hits give high values; 1 = vehicle-only cell background | fluorescence ratio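 (tested at 10 µM compound in the well)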 | 24,000 tested, 0.61% active | AID 576;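 active means fluorescence ratio above 2.44, which is 1 plus 3 SD of all ratios; inconclusive means signal too bright to measure linearly, ratio around 10 or more; inactive means fluorescence ratio below 2.44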;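 further: green fluorescence of cells measured with 488 nm excitation and 530 nm emission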
Prostate diff – promotes differentiation of LNCaP prostate cells | AID 795 | flow cytometry side scatter, 4 d | side scatter shift, % at 10 µM | 24,000 tested, 0.56% active;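 active means side scatter shift above 30%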;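 further: androgen-responsive LNCaP prostate cancer cells in charcoal-stripped serum medium; higher shift means more granular cells and more differentiation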
VLA-4 allo ag – allosterically activates the human VLA-4 integrin. 24,000 tested, under 10 active. Jurkat cells, LDV-FITC binding, flow cytometry. P13612. activation, % at 10 µM (by protocol);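 active means fluorescent ligand binding to cells raised by more than 40% of the manganese-induced maximum; inconclusive means compound's own fluorescence above 85% of the ligand control signal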
FPR ligand – binds the human formylpeptide receptor FPR. FPR-expressing cells, fluorescent ligand binding, flow cytometry. inhibition, % (no concentration beside the values). 24,000 tested, 0.74% active. AID 440
A number is an active result; n = inactive; u = inconclusive. Sampled rows, rich in hits. Any-hit rate of the full collection: about 2.4%. Unless noted, no stated cut-off is given here; in the data, active means inhibition above about 30%; inconclusive means no clear call, values can overlap the other calls; inactive means below that.

SMILES	FPRL1 ligand	VLA-4 antagonist	Autofluor Jurkat	Prostate diff	VLA-4 allo ag	FPR ligand
CCOc1ccc(-n2c(CC)nc3ccccc3c2=O)cc1	n	n	n	n	n	n
CCOc1ccc(C2SCC(=O)Nc3c2c(=O)[nH]n3C2CCCCCC2)cc1 (centres undefined)	n	n	n	34.0	n	n

Assay outcomes as filed in PubChem.
